Our source for the inhibition values is ChEMBL document CHEMBL1961873, “Compounds: GSK PKIS; Assays: Nanosyn kinase panel” (2012).

The structures appear in SMILES notation.

The target of test [1] is RAF proto-oncogene serine/threonine-protein kinase (Homo sapiens) (UniProt P04049). The settings on record: at 1 µM.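 Note: values are the mean percent inhibition of CRAF.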
The target in test [2] is T1, Interleukin-1 receptor-associated kinase 4 (Homo sapiens) (UniProt Q9NWZ3).
T1 sequence (whole entry): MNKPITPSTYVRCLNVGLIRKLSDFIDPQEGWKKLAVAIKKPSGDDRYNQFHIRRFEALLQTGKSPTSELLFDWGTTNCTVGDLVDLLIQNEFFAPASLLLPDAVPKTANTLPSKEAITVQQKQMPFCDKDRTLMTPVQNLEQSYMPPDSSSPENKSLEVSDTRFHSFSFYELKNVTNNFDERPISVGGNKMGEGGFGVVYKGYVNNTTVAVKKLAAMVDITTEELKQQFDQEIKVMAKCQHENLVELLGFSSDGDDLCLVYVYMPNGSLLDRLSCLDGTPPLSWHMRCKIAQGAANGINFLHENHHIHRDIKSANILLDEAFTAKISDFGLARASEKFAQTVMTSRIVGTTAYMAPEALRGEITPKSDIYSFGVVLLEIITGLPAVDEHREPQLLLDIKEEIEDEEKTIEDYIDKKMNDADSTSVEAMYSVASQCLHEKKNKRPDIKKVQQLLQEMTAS
The settings on record: at 0.1 µM.

The target of test [3] is T1, Interleukin-1 receptor-associated kinase 4 (Homo sapiens). The settings on record: at 1 µM.
The target in test [4] is Leucine-rich repeat serine/threonine-protein kinase 2 (Homo sapiens) (UniProt Q5S007). Conditions: at 0.1 µM.
The target is the same in test [5]. Conditions: at 1 µM.
In test [6] the test system is Leucine-rich repeat serine/threonine-protein kinase 2 (Homo sapiens), Q5S007 [G2019S]. The settings on record: at 0.1 µM.
Test [7] has the same test system. The settings on record: at 1 µM.

Chain of Leucine-rich repeat serine/threonine-protein kinase 2 (Homo sapiens) (Q5S007 whole entry): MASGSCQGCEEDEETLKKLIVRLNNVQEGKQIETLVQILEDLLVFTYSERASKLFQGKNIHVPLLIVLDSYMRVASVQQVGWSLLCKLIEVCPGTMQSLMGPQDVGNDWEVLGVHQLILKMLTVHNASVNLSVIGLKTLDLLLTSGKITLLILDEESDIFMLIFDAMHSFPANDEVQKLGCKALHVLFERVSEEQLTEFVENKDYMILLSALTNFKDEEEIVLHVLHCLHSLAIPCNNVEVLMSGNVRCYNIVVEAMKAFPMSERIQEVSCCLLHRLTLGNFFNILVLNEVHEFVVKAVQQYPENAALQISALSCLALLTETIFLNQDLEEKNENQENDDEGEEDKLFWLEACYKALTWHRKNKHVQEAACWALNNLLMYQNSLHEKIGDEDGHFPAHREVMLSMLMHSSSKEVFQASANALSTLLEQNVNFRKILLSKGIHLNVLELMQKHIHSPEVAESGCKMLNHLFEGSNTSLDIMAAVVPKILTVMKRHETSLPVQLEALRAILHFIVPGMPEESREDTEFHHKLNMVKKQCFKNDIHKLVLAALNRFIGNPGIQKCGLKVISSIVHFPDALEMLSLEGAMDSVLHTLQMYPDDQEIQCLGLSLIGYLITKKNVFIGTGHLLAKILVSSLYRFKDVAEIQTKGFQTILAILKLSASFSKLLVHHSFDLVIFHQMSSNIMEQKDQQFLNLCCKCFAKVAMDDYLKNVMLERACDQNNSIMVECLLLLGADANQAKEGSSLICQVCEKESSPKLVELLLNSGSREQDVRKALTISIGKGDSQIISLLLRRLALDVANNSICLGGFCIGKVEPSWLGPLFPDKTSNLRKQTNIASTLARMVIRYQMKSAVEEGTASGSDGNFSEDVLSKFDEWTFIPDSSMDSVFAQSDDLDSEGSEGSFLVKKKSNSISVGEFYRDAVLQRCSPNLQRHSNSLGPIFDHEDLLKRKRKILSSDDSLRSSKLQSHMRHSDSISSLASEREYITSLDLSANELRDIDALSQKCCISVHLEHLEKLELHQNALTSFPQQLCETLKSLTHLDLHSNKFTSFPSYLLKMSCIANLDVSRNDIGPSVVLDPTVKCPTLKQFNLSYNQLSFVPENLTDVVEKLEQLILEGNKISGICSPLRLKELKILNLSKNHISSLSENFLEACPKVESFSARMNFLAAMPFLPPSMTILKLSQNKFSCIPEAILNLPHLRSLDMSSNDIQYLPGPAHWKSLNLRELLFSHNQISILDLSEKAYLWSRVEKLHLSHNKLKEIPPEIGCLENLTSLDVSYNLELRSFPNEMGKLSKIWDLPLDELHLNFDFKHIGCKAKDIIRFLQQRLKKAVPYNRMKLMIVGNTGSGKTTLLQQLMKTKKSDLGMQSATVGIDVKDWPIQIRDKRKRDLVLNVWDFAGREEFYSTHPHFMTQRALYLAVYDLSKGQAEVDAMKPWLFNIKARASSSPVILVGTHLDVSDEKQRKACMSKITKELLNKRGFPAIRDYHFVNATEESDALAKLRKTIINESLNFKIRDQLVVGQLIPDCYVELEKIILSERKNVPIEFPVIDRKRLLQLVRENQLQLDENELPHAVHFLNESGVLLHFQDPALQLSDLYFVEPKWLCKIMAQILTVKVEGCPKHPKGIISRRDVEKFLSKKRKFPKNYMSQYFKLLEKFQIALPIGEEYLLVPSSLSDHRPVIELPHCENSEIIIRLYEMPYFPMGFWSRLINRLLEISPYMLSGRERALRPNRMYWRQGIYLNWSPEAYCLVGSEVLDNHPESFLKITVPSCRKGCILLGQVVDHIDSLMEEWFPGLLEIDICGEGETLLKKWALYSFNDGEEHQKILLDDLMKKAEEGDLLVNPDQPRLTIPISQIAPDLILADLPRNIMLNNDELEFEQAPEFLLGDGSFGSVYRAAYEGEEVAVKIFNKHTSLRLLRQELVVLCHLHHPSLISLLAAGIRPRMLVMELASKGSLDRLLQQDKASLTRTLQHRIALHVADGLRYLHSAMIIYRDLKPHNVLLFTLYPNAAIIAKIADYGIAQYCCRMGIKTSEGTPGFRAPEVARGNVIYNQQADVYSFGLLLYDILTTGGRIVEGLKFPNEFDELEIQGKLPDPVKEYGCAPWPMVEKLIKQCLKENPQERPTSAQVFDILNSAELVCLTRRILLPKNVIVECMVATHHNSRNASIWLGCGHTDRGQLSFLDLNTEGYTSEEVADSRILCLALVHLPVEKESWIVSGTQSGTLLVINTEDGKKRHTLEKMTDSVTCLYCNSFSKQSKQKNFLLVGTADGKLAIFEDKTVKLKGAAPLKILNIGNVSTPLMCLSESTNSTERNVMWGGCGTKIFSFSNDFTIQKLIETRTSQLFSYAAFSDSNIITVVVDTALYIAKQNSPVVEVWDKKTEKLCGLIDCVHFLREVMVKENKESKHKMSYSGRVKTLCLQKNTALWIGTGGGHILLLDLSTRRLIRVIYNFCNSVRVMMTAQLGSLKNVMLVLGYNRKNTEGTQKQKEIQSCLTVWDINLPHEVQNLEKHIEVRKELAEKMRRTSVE
Chain of Leucine-rich repeat serine/threonine-protein kinase 2 (Homo sapiens), Q5S007 [G2019S] (Q5S007 whole entry G2019S): as the sequence (Q5S007 whole entry) above, with G2019S counted along it
Chain of RAF proto-oncogene serine/threonine-protein kinase (Homo sapiens) (P04049 whole entry): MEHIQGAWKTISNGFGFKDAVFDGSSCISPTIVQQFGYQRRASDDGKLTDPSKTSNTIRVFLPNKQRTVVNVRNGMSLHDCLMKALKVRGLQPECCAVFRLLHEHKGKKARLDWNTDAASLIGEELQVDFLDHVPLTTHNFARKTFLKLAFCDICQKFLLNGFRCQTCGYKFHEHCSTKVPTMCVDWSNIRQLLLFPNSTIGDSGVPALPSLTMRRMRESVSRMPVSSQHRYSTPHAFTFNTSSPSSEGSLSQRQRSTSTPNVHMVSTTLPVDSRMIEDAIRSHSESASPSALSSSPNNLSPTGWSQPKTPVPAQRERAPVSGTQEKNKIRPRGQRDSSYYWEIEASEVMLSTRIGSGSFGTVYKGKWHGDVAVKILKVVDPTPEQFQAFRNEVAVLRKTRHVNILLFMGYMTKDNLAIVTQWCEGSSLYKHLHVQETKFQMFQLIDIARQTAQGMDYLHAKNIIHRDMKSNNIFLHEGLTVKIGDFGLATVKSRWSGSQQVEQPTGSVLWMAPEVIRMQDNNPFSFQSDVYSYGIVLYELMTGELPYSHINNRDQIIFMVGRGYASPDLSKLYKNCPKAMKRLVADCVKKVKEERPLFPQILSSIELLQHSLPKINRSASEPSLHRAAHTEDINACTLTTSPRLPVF

The inhibition is the change of the read-out against control, counted positive when it falls. Take `CS(=O)(=O)CCNCc1cc(-c2cc3c(Nc4ccc(OCc5cccc(F)c5)c(Cl)c4)ncnc3s2)cs1`: the inhibition was -3.41% in test [1]; 2.58% in test [2]; 3.31% in test [3]; 0.31% in test [4]; 4.51% in test [5]; 1.2% in test [6]. Further, the inhibition in test [7] turned out to be 5.39%.

As for `COc1ccc(-c2ccc3c(NC(=O)C4CC4)n[nH]c3n2)cc1`, the inhibition in test [2] is 2.75%; in test [3] it was 0.45%; in test [4], 1.6%; in test [5], 5.11%; in test [6], 2.17%; in test [7], 3.39%.

Turning to `CCc1cccc(CC)c1/C=C/c1cncc(C(=O)NC)c1`, the inhibition in test [1] was -1.79%; in test [2] it was -3.49%; in test [3], 1.51%; in test [4], 3.05%; in test [5] it was 4.51%; in test [6] it was 2.33%. Also, the inhibition in test [7] stood at 7.93%.

On to `Fc1ccc(-c2c(-c3ccncc3)nc3n2CCS3)cc1`, for which the inhibition is -2.98% in test [1]; 1.96% in test [2]; 1.7% in test [3]; -3.32% in test [4]; -2.49% in test [5]; -1.05% in test [6]. Besides, the inhibition in test [7] is 0.48%.

As to `CCc1ccc(Oc2nccc(-c3c(-c4ccc(F)cc4)ncn3C3CCNCC3)n2)cc1`, the inhibition in test [1] is -0.51%; in test [2], 2.21%; in test [3], 2.52%; in test [4] it was 0.68%; in test [5] it was 6%; in test [6], 3.1%. The inhibition in test [7] is 6.63%.

As to `COC(=O)Nc1nc2ccc(Sc3ccc(NC(=O)Nc4cc(C(F)(F)F)ccc4F)cc3)cc2[nH]1`, the inhibition in test [1] is 50%; in test [2], -0.12%; in test [3] it was 0.72%; in test [4], 0.83%; in test [5] it was 9.98%; in test [6] it was 0.3%. Moreover, the inhibition in test [7] came to 4.85%.

For the compound `CCC(=O)Nc1ccc(C)c(-c2ccc(C(=O)NCC3CC3)cc2)c1`, the inhibition was -0.29% in test [1]; 1.62% in test [2]; 2.19% in test [3]; -0.86% in test [4]; 1.68% in test [5]; 0.68% in test [6]. Further, in test [7], the inhibition was 2.28%.

Take `NS(=O)(=O)c1ccc(N/N=C2\C(=O)Nc3ccc(C(=O)NCCCn4ccnc4)cc32)cc1`: the inhibition in test [1] is 17.5%; in test [2], 3.89%; in test [3] it was 1.67%; in test [4], 7.05%; in test [5], 18.7%; in test [6], 11.1%. In test [7], the inhibition came to 38.8%.

Take `CN(C)CCCNc1nccc(-c2c(-c3ccc(F)cc3)nn3cc(C(F)(F)F)ccc23)n1`: the inhibition is 0.11% in test [1]; -2.77% in test [2]; 1.66% in test [3]; -2% in test [4]; 1.95% in test [5]; -0.33% in test [6]. For the same compound, the inhibition in test [7] came out at 2.73%.

In the case of `COc1ccc(C2=C(N3CCc4ccccc43)C(=O)NC2=O)cc1`, the inhibition in test [1] was -3.87%; in test [2], 5.89%; in test [3], 2.48%; in test [4], 3.04%; in test [5], 10.9%; in test [6], 4.7%. Moreover, the inhibition in test [7] was determined as 13.9%.

Take `COc1cc(Nc2ncc3c(C)nc(-c4cccc(Oc5ccccc5)c4)n3n2)cc(OC)c1OC`: the inhibition is -0.45% in test [1]; -1.6% in test [2]; 0.83% in test [3]; 11.7% in test [4]; 18.3% in test [5]; 13.8% in test [6]. Besides, the inhibition in test [7] stood at 47.3%.

For `O=C(Nc1n[nH]c2nc(-c3ccco3)ccc12)C1CC1`, the inhibition in test [1] is 0.48%; in test [2], -2.9%; in test [3], 0.56%; in test [4], 3.59%; in test [5], 7.47%; in test [6], 2.37%. In addition, the inhibition in test [7] is 8.01%.

As for `COc1ccc2cc(-c3c(-c4ccncc4)nc(-c4ccc([S+](C)[O-])cc4C)n3C)ccc2c1` (stereo not drawn), the inhibition in test [1] was 2.82%; in test [2], -4.88%; in test [3], -0.25%; in test [4], -0.88%; in test [5] it was 0.64%; in test [6] it was 0.88%. Besides, in test [7], the inhibition worked out at 4.04%.

As for `N#Cc1ccc(Oc2nccc(-c3c(-c4ccc(F)cc4)ncn3C3CCNCC3)n2)cc1`, the inhibition was -0.95% in test [1]; 2.17% in test [2]; 2.43% in test [3]; 2.8% in test [4]; 3.91% in test [5]; 4.91% in test [6]. The inhibition in test [7] was found to be 4.95%.

`Fc1ccc(-c2ncn(C3CCNCC3)c2-c2ccnc(Oc3ccc(F)c(F)c3)n2)cc1`: the inhibition in test [1] is -0.68%; in test [2], 1.33%; in test [3], 1.17%; in test [4] it was -3.16%; in test [5] it was -4.05%; in test [6], 0.63%. Further, the inhibition in test [7] turned out to be 2.39%.

Take `O=C(NCC1CC1)c1ccc(-c2cccc(C(=O)NC3CC3)c2)cc1`: the inhibition is 7.69% in test [1]; -3.46% in test [2]; 0.85% in test [3]; 3.26% in test [4]; 6.31% in test [5]; 1.46% in test [6]. The inhibition in test [7] is 5.03%.

For `NCc1ccc(-n2c(-c3nonc3N)nc3cnccc32)cc1`, the inhibition in test [1] was 3.91%; in test [2], -0.81%; in test [3] it was 2.35%; in test [4], 17.2%; in test [5], 53.5%; in test [6], 22%. Also, the inhibition in test [7] stood at 54.1%.
